In PubChem BioAssay one finds inhibition data, which are given here for 13 molecules.

Structures are written as SMILES. A number with no mark means an inactive call. Activity calls are given as the source filed them.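 Rule for the calls, unless noted: active = mean inhibition above 46.5%, the solvent-only control mean plus 3 SD; inactive = the rest.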

Assay [1] has as its system transactivating tegument protein VP16 (Human herpesvirus 1). Nature of the assay: compounds suppressing VP16-driven luciferase signal – cell-based, luminescence, single concentration, counter-screen for SRC2 inhibitor project (AID 652007; in the data active = inhibition above about 36%). Particulars: cell-based VP16 transactivation luciferase reporter, at 8.9 µM, hits give high values.
The target of assay [2] is Nuclear receptor coactivator 2 (Homo sapiens) (UniProt Q15596). Nature of the assay: inhibition of GAL4-SRC2 driven luciferase expression – cell-based, luminescence, HEK293, triplicate, confirmation (AID 652008).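 Note: 0% = DMSO-treated cells and 100% = Gossypol at 36 µM.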 The settings on record: HEK293 GAL4-SRC2 luciferase reporter, at 8.9 µM, hits give high values. (In general: Reporter assays use an easily measured gene product as a stand-in for the process of interest.)
Nuclear receptor coactivator 2 (Homo sapiens), sequence (Q15596 whole entry, looked up, the tested form may be a part): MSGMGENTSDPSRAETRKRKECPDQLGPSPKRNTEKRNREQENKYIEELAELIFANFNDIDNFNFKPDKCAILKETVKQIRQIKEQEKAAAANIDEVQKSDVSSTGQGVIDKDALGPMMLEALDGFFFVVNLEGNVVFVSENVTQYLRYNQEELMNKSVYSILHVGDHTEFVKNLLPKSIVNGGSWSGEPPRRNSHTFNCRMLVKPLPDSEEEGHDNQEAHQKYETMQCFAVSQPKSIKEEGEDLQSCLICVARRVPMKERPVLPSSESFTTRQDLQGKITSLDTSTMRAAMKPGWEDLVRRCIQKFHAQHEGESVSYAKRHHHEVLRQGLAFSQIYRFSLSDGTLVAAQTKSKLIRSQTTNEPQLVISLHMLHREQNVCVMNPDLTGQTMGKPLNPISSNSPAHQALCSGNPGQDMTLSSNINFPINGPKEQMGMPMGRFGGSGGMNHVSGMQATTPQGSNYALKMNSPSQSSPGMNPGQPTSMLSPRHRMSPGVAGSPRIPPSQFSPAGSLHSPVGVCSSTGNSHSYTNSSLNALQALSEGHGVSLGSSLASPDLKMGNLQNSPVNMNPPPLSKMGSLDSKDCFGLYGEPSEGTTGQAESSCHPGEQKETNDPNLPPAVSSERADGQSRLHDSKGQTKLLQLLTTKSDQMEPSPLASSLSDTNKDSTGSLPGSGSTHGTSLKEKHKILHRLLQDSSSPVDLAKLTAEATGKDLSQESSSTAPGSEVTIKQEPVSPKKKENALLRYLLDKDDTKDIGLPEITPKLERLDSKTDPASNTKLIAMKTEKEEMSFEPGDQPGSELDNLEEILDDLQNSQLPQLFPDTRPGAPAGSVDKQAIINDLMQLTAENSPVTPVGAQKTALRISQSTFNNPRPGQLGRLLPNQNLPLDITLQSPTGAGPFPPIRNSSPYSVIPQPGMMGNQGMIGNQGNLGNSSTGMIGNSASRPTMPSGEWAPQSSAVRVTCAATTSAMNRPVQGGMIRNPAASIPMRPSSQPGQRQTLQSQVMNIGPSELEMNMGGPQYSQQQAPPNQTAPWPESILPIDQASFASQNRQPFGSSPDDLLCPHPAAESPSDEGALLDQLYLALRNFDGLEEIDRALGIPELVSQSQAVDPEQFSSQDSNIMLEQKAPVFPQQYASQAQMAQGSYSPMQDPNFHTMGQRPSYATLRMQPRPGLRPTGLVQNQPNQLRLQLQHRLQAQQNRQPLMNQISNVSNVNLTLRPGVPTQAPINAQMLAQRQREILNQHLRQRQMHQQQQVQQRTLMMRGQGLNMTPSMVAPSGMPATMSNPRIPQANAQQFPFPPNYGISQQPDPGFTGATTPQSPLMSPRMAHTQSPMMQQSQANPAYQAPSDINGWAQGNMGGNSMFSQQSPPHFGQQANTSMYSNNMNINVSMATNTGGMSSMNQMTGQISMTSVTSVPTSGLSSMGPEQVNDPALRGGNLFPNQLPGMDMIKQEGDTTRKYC

Broadly, the inhibition is the change of the read-out against control, counted positive when it falls. As to `CN(C)CCCN(C(=O)CCOc1ccccc1)c1nc2c(F)cccc2s1`, the inhibition in assay [1] was -2.69%; in assay [2] it was 20.6%.

For the molecule `CCCSc1nnc(Sc2nnnn2-c2ccccc2)s1`, the inhibition was 7.33% in assay [1] and 16.8% in assay [2].

Turning to `O=C(Nc1ccc(N2CCOCC2)cc1)c1cnsn1`, the results for the inhibition in assay [1] and in assay [2] were -8.19% and 34.3%, respectively.

In the case of `CCOC(=O)c1ccccc1NC(=O)Cn1c(-c2nonc2N)nc2ccccc21`, the inhibition in assay [1] is -1.87%; in assay [2] it was 6.09%.

Take `CN(C)S(=O)(=O)c1cccc(NC(=O)CSc2ncnc3ccccc23)c1`: the inhibition in assay [1] was 7.54%; in assay [2], 29.7%.

As for `CC(=O)N1CCOc2ccc(S(=O)(=O)NCC3CCC(C(=O)Nc4ccc(C)cn4)CC3)cc21` (stereo unspecified), the inhibition is 14.8% in assay [1] and 15.4% in assay [2].

As to `Cc1ccc(-c2c3c(nc4sc(C(N)=O)c(N)c24)CCC3)cc1`, the figures for the inhibition in assay [1] and in assay [2] were 1.89% and 34.5%, respectively.

In the case of `CCOc1ccc2oc(C(=O)NCc3ccccc3CN3CCCC3)c(C)c2c1`, the inhibition in assay [1] was -10.5%; in assay [2], -12.9%.

Take `CC(=O)c1cccc(NC(=O)Nc2ccc(C(=O)N3CCOCC3)cc2)c1`: the inhibition in assay [1] is -8.69%; in assay [2], 17.1%.

`N=c1c2c3c(sc2ncn1N)CCCCC3`: the inhibition is 2.99% in assay [1] and -23.5% in assay [2].

For `Cc1ccc(C(=O)Nc2nc3ccccc3[nH]2)cc1`, the inhibition is -3.8% in assay [1] and 49.1% (active) in assay [2].

Regarding `C=CCN(CC#CCN(C)C(=O)c1cccn1C(=O)OC(C)(C)C)Cc1ccc(OC)cc1OC`, the inhibition in assay [1] was -6.71%; in assay [2], -1.62%.

As to `COc1cc(CNS(=O)(=O)c2ccc3c(c2)CC(C)N3C(=O)C2CCC2)cc(OC)c1OC` (stereo unspecified), the inhibition in assay [1] is 5.37%; in assay [2], 29.3%.
